Structures are written as SMILES. Active and inactive are the calls of the source. Unless noted, the rule behind the calls is not given here.

Drawing on PubChem BioAssay, this text covers composite z-score and z-score for five compounds.

A short description of experiment [1]: compounds binding Alexa647 anti-His antibody – biochemical, small-molecule microarray, 635 nm fluorescence, artefact control for SMM control protein annotation, primary screen (AID 1128).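 Note: score merges feature fluorescence with signal-to-noise for each printed compound spot.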 The note with it: higher = more signal.
Experiment [2] relates to Human papillomavirus type 1a E7 protein (residues 1-88). The experiment in a line: HPV1a E7 small-molecule binders, primary screen, biochemical, small-molecule microarray, residues 1-88, 635 nm (AID 1129). The settings on record: small-molecule microarray binding, fluorescence 635 nm; higher = more signal.
The target of experiment [3] is Focal adhesion kinase 1 (Homo sapiens) (UniProt Q05397). The experiment in a line: PTK2 protein binding on printed compound slides – biochemical, small-molecule microarray, 635/667 nm fluorescence, BSA, DTT, primary screen (AID 1130).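 Note: composite of spot emission at 667 nm and signal to noise over triplicate slides.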 The note with it: 635 nm fluorescence, higher = more signal.
Chain of Focal adhesion kinase 1 (Homo sapiens) (Q05397 whole entry, looked up): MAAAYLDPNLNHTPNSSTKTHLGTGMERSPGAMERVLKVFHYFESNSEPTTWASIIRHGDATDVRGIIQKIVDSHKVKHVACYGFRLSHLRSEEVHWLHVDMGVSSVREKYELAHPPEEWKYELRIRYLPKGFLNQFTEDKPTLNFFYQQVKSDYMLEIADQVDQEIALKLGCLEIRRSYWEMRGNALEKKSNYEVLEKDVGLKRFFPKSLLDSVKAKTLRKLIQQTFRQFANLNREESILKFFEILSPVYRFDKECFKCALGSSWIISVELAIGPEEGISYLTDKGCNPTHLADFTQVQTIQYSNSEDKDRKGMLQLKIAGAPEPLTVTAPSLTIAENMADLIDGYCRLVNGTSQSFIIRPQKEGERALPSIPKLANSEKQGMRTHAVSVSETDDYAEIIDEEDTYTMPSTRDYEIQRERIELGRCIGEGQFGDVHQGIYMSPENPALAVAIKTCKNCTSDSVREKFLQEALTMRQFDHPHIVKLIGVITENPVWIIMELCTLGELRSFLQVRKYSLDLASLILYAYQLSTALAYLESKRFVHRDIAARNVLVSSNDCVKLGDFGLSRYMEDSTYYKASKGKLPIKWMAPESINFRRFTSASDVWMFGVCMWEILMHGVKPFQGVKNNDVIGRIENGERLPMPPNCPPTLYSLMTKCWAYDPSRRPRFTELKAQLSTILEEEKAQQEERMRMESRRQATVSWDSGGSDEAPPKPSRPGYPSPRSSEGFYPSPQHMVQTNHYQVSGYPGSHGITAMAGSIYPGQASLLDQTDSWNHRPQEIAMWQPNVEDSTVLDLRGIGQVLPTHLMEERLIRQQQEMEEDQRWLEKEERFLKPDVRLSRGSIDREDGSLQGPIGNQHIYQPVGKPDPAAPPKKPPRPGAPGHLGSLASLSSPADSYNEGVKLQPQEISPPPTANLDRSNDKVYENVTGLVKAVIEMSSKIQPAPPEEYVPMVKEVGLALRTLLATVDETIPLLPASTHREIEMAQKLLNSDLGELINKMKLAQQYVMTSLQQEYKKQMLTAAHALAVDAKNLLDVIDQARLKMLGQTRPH
For experiment [4], the system named is Fibrinogen (Alexa647-labelled). The experiment is described as follows: Alexa647-fibrinogen binding to printed small molecules – biochemical, small-molecule microarray, 635/667 nm fluorescence, artefact control for SMM control-protein annotation, profiling panel (AID 1131).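 Note: z-score merges 667 nm fluorescence with per-spot signal-to-noise over triplicate slides.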 The note with it: fibrinogen-A647 binding fluorescence, higher = more signal.
The target of experiment [5] is Follistatin (Homo sapiens) (UniProt P19883). The experiment is described as follows: FST protein binding to printed compounds – biochemical, small-molecule microarray, 635/667 nm fluorescence, primary screen (AID 1132). The settings on record: 635 nm fluorescence, higher = more signal.
Chain of Follistatin (Homo sapiens) (P19883 whole entry, looked up): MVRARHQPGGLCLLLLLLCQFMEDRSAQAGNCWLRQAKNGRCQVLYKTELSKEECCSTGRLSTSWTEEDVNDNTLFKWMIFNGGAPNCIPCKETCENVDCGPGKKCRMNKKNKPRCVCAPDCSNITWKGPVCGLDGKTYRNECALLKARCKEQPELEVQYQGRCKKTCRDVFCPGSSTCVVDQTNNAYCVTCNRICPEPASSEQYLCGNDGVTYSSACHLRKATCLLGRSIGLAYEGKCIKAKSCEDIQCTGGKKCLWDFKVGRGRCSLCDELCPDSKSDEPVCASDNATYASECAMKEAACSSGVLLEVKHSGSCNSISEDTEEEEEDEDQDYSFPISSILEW
Experiment [6] deals with Fibroblast growth factor 2 (Homo sapiens) (UniProt P09038). The experiment in a line: basic fibroblast growth factor binding to printed compounds – biochemical, small-molecule microarray, 635/667 nm fluorescence, primary screen (AID 1133). The settings on record: FGF2, fluorescence 635/667, higher = more signal.
Chain of Fibroblast growth factor 2 (Homo sapiens) (P09038 whole entry, looked up): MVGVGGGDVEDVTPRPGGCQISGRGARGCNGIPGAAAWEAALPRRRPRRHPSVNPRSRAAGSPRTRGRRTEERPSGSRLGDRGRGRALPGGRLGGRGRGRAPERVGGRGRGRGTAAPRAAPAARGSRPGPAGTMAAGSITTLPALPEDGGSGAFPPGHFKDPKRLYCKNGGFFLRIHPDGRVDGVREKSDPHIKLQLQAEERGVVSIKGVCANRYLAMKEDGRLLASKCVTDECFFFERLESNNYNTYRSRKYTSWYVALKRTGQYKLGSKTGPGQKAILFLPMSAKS
Experiment [7] is described as follows: JC-1 mitochondrial potential readout, lung cancer cells – cell-based, A549, JC-1 fluorescence, basal, 24 h, 100 nL, profiling panel (AID 1138).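 Note: A549 lung adenocarcinoma cells under basal conditions with no added stimulus; test concentration not given here.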 The note with it: higher = more signal.
The test system of another experiment is Lefty1. The experiment is described as follows: Lefty1 protein binding to printed compounds – biochemical, small-molecule microarray, 635/667 nm fluorescence, primary screen (AID 1139). The settings on record: fluorescence 635/667, higher = more signal.
For experiment [8], the system named is wheat germ agglutinin (Triticum aestivum), Alexa647-labelled. The experiment is described as follows: Alexa647-WGA lectin binding to printed small molecules – biochemical, small-molecule microarray, 635/667 nm fluorescence, artefact control for SMM control-protein annotation, profiling panel (AID 1140).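 Note: score merges 667 nm feature emission with signal to noise over triplicate slides.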 The settings on record: WGA-A647 binding, 635 nm fluorescence, higher = more signal.

For experiment [9], the target named is Luciferin 4-monooxygenase (Photinus pyralis) (UniProt P08659). The experiment in a line: inhibition of purified Photinus pyralis luciferase – biochemical, luminescence, purified enzyme, 2006 set, primary screen (AID 1141).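 Note: cell-free assay with purified firefly luciferase at 100 ng per well in PBS; test concentration not given here.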 The note with it: purified firefly luciferase, SteadyGlo luminescence, 30 min; higher = more signal, called active from +8 up or from −8 down.
Chain of Luciferin 4-monooxygenase (Photinus pyralis) (P08659 whole entry, looked up): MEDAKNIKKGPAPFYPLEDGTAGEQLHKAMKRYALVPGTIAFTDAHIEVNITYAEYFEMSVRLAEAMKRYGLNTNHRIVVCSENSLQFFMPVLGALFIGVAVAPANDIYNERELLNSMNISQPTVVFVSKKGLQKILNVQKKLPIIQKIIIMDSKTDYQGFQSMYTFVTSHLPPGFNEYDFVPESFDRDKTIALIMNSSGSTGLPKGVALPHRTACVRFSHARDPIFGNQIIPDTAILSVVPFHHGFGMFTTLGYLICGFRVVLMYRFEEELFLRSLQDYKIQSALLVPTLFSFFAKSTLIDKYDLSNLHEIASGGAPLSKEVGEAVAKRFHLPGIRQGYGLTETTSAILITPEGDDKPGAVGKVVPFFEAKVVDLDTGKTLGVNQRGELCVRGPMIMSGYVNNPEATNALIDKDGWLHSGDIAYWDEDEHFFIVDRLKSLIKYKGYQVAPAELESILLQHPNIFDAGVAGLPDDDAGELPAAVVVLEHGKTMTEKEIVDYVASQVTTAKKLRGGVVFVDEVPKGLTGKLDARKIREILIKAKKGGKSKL

In experiment [10] the test system is Wnt5a (protein binding on small-molecule microarray). The experiment in a line: small molecules binding Wnt5a protein – biophysical, small-molecule microarray, 635/667 nm fluorescence, primary screen (AID 1142).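 Note: fluorescence read at 667 nm with signal to noise per printed feature.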 The settings on record: 635 nm fluorescence, higher = more signal.
The nature of experiment [11]: ATP-based viability of Huh7 replicon cells – cell-based, CellTiter-Glo luminescence, basal, 48 h, cytotoxicity control for HCV replication inhibitor project, primary screen (AID 1143).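 Note: Huh7 hepatoma cells carrying a hepatitis C replication reporter with no stimulus; test concentration not given here.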 The settings on record: higher = more signal, called active from +8 up or from −8 down.
Experiment [12] is described as follows: Pseudomonas biofilm growth suppression – PAO1 strain, BacTiter-Glo luminescence, LB-PBS, primary screen (AID 1144). The settings on record: P. aeruginosa PAO1 biofilm, 12 h, higher = more signal.
Experiment [13] in a line: basal CRE-LacZ reporter activity in PC12 – cell-based, unstimulated, primary screen (AID 1145). The note with it: no forskolin, luminescence, 4.5 h, higher = more signal, called active from +8 up or from −8 down.
Experiment [14] can be described thus: forskolin-driven CRE-LacZ activity in PC12 – cell-based, CRE-LacZ reporter, forskolin-stimulated, primary screen (AID 1146).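 Note: PC12 cells with 6xCRE LacZ reporter stimulated by forskolin 10 µM; beta-galactosidase reporter signal reflecting CREB driven transcription.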 The settings on record: luminescence, 4.5 h, higher = more signal, called active from +8 up or from −8 down.
For experiment [15], the target named is Streptavidin (Streptomyces avidinii) (UniProt P22629). The experiment is described as follows: compounds binding control protein streptavidin – biophysical, small-molecule microarray, 635/667 nm fluorescence, artefact control for SMM compound annotation, primary screen (AID 1147).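 Note: signal reflects streptavidin binding to arrayed compounds as a control protein.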 The note with it: higher = more signal.
Chain of Streptavidin (Streptomyces avidinii) (P22629 whole entry, looked up): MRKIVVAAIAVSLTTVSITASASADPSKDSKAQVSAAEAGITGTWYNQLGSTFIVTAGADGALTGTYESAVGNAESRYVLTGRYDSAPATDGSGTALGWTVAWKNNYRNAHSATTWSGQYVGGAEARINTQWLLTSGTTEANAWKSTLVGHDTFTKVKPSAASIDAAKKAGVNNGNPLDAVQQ
Experiment [16] in a line: probe aInhba binding on compound microarray – biochemical, small-molecule microarray, 635/667 nm fluorescence, primary screen (AID 1148).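 Note: score merges 667nm spot fluorescence with signal-to-noise for antibody binding to printed compounds.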 The note with it: higher = more signal.
The target of experiment [17] is Torsin-1A (Homo sapiens) (UniProt O14656). The experiment is described as follows: TOR1A wild-type binding on microarray – cell lysate, small-molecule microarray, lysate, 635/667 nm, primary screen (AID 1149). The note with it: COS7 hTOR1A-WT lysate, 635 nm fluorescence, higher = more signal.
Chain of Torsin-1A (Homo sapiens) (O14656 whole entry, looked up): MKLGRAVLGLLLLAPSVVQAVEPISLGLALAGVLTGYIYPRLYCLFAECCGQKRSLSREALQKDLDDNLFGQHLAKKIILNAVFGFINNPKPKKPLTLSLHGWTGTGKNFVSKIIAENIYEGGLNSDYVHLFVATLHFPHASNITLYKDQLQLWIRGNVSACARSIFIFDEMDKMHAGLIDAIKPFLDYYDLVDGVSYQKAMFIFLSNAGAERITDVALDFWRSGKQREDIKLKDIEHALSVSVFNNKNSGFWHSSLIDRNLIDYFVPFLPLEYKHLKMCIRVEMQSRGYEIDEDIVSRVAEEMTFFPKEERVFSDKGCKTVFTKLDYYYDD
Experiment [18] shares this target. The experiment in a line: torsin A mutant lysate binding on microarrays – cell lysate, small-molecule microarray, COS7 lysate, 635/667 nm fluorescence, primary screen (AID 1150).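 Note: score pools 667 nm emission and signal to noise measuring lysate protein binding.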 The note with it: COS7 hTOR1A mutant lysate, 635 nm fluorescence, higher = more signal.
The subject of experiment [19] is Sonic hedgehog protein (Shh). The experiment in a line: Sonic hedgehog microarray binding compounds – biochemical, small-molecule microarray, 635/667 nm fluorescence, primary screen (AID 1151).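 Note: Shh protein binding to compounds spotted on small-molecule microarray slides; score combines spot fluorescence intensity with signal-to-noise across triplicate slides.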 The note with it: 635 nm fluorescence, higher = more signal.

Consider `COC(=O)[C@@]1(Cc2ccc(F)cc2)[C@H]2c3cc(C(=O)N(C)C)n(Cc4ccc(Cl)c(C(F)(F)F)c4)c3C[C@H]2CN1C(=O)c1ccccc1`, for which the composite z-score in [1] is 2.56; in experiment [2], 1.22; in experiment [3] it was 1.14; in [4], 1.01; in [5], 0.909; in experiment [6], -0.542. Also, the composite z-score was -0.764 with Lefty1; 1.4 in experiment [8]; 0.156 in experiment [10]; 2.37 in [15]; 0.588 in experiment [16]; 0.146 with Torsin-1A (Homo sapiens) [17]. The composite z-score is 0.751 in the experiment with Torsin-1A (Homo sapiens) [18] and -0.823 in [19]. Besides, the z-score is 1.98 in experiment [7]; 1.04 (inactive) in experiment [9]; -2.95 (inactive) in experiment [11]; 0.44 (inactive) in [12]; 1.34 (inactive) in [13]; 0.778 (inactive) in experiment [14].

As to `O=C1C2C=CC(C(O)Cc3ccccc3)N(n3cnnc3)C2C(=O)N1Cc1ccccc1` (stereo not given), the composite z-score in experiment [1] is 1.38; in [2] it was 0.396; in experiment [3] it was -0.249; in [4] it was 0.573; in [5], -0.185; in experiment [6], -0.279. For the same compound, the composite z-score with Lefty1 is -0.648; in experiment [8], 1.31; in [10] it was 0.0769; in experiment [15], 0.0646; in experiment [16], -0.0118; in the experiment with Torsin-1A (Homo sapiens) [17], -0.0992. Further, the composite z-score with Torsin-1A (Homo sapiens) [18] is 1.05; in experiment [19], -0.373. Also, the z-score in [7] is -1.48; in experiment [9] it was 0.921 (inactive); in [11], 0.0633 (inactive); in [12], 0.0973 (inactive); in experiment [13], -0.0696 (inactive); in experiment [14], -0.413 (inactive).

With `[N-]=[N+]=NCc1ccccc1C[C@]1(C(=O)N2CCCCC2)N=C(c2ccc(OCCCO)cc2)O[C@H]1c1ccccc1N=[N+]=[N-]`, the composite z-score in experiment [1] was 2.87; in [2] it was 1.23; in experiment [3], 1.71; in experiment [4], 0.984; in experiment [5], 0.887; in experiment [6], -0.0521. Moreover, the composite z-score in the experiment with Lefty1 was -0.0342; in [8], 1; in experiment [10], 0.0151; in [15], 1.46; in [16], 0.127; with Torsin-1A (Homo sapiens) [17], 0.333. The results for the composite z-score (with Torsin-1A (Homo sapiens) [18]; in [19]) were 1.03 and -0.27, respectively. Moreover, the z-score in [7] is -0.756; in [9] it was -9.69 (active); in experiment [11], -5.01 (inactive); in [12] it was -0.799 (inactive); in experiment [13], -0.333 (inactive); in [14], -1.69 (inactive).

Take `COC(=O)C(CC#Cc1ccc2c(c1)[C@]1(C(=O)N2)[C@H](C(=O)Nc2nc3ccccc3s2)[C@H]2C(=O)O[C@H](c3ccccc3)[C@H](c3ccccc3)N2[C@@H]1c1ccc(O)cc1)C(=O)OC`: the composite z-score in [1] worked out at 0.274; in [2], 1.24; in [3], 0.936; in [4], 0.947; in experiment [5], 1.2; in experiment [6], 0.973. Moreover, the composite z-score with Lefty1 amounted to 0.963; in experiment [8], 1.01; in [10], 0.533; in [15], 0.906; in experiment [16], 0.0487; in the experiment with Torsin-1A (Homo sapiens) [17] it was 0.71. The composite z-score with Torsin-1A (Homo sapiens) [18] was found to be 0.964; in [19], 0.967. Moreover, the z-score in experiment [7] was -2.25; in experiment [9] it was 0.416 (inactive); in [11] it was -1 (inactive); in experiment [12] it was -0.672 (inactive); in [13], 0.155 (inactive); in [14] it was -0.669 (inactive).

Take `O=C1C[C@@](C(=O)NCCN2CCOCC2)(c2ccc([N+](=O)[O-])cc2)[C@@H](c2ccc(CO)cc2)N1CC12CC3CC(CC(C3)C1)C2`: the composite z-score in experiment [1] came to 2.5; in experiment [2] it was 1.25; in [3] it was 0.296; in experiment [4], 0.904; in experiment [5], 1.34; in experiment [6], 1.13. Moreover, the composite z-score with Lefty1 worked out at 0.646; in experiment [8] it was 1.09; in [10], 0.455; in [15] it was 0.379; in experiment [16], 0.0154; with Torsin-1A (Homo sapiens) [17], 0.179. In addition, the composite z-score was determined as 1.21 with Torsin-1A (Homo sapiens) [18] and 1.37 in experiment [19]. Moreover, the z-score in experiment [7] is -0.712; in experiment [9], -0.988 (inactive); in experiment [11] it was -5.78 (inactive); in [12], 0.881 (inactive); in experiment [13] it was 1.62 (inactive); in [14], -0.0481 (inactive).
